# Active and inactive are the calls of the source.
# Assays:
# [1] = test system: PRMT1 (protein arginine N-methyltransferase 1); assay: PRMT1 binders on small-molecule microarrays, primary screen, biochemical, small-molecule microarray, 635 nm fluorescence (AID 1088); settings: small-molecule microarray binding, higher = more signal;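 further: binding of Prmt1 protein to compounds spotted on small-molecule microarray slides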
# [2] = yeast growth modulation, basal conditions, primary screen, YJM789 clinical isolate, OD600, 24 h (AID 1089);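 further: growth of clinical yeast isolate S. cerevisiae YJM 789 seeded 1000 cells per well; test concentration not given here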; settings: S. cerevisiae YJM789 growth, higher = more signal, called active from +8 up or from −8 down
# [3] = fission yeast growth modulation, primary screen, strain 972, OD600, 24 h, no modulator (AID 1090);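 further: basal condition with compound alone and no growth modifier present; test concentration not given here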; settings: S. pombe 972 growth, higher = more signal, called active from +8 up or from −8 down
# [4] = S. cerevisiae growth modulation with rapamycin, primary screen, strain BY4716, OD600, 96 h (AID 1091); settings: higher = more signal, called active from +8 up or from −8 down; further: test concentration not given here
# [5] = target: Torsin-1A-interacting protein 2 (Homo sapiens) (UniProt Q8NFQ8); assay: LULL1 binders on small-molecule microarray, primary screen, cell lysate, human LULL1 lysate, 635/667 nm fluorescence (AID 1092); settings: hLULL1 lysate binding, 635 nm fluorescence, higher = more signal;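 further: probe is lysate of COS7 cells overexpressing human LULL1; score merges per-feature 667 nm fluorescence with signal-to-noise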
# Sequence of Torsin-1A-interacting protein 2 (Homo sapiens) (Q8NFQ8 whole entry, looked up): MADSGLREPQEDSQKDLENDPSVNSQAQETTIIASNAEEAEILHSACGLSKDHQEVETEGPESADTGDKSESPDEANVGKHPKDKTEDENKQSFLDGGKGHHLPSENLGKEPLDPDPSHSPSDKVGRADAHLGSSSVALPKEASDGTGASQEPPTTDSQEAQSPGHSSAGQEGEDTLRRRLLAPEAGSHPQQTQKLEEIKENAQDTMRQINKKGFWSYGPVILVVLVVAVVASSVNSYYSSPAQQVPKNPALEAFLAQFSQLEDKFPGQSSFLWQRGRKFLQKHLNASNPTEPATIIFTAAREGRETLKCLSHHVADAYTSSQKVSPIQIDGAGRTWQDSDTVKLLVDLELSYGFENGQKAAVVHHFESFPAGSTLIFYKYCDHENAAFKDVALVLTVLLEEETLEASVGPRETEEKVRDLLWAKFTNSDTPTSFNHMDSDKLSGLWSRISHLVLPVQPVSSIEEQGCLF
# [6] = E. coli growth modulation, two-sided OD650, primary screen, E. coli filamentation project, strain DRC41, 24 h (AID 1093); settings: OD650, 24 h, higher = more signal, called active from +8 up or from −8 down;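 further: MC1000 strain lacking acrAB efflux and sulA so SOS filamentation is blocked; test concentration not given here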
# [7] = small-molecule microarray binders of probe aLefty2, primary screen, biochemical, biotinylated probe, 635/667 nm fluorescence (AID 1094); settings: higher = more signal;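 further: score merges spot fluorescence near 667 nm with spot signal-to-noise ratio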
# [8] = test system: Noggin (protein binding on small-molecule microarray); assay: Noggin binders on small-molecule microarray, primary screen, biochemical, 635/667 nm fluorescence (AID 1095); settings: 635 nm fluorescence, higher = more signal;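 further: score merges 667 nm feature fluorescence with signal to noise over triplicate slides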
# [9] = target: Neurogenic locus notch homolog protein 3 (Homo sapiens) (UniProt Q9UM47); assay: NOTCH3 binders on small-molecule microarray, primary screen, biochemical, 635/667 nm fluorescence (AID 1096); settings: NOTCH3 binding, 635 nm fluorescence, higher = more signal
# Sequence of Neurogenic locus notch homolog protein 3 (Homo sapiens) (Q9UM47 whole entry, looked up): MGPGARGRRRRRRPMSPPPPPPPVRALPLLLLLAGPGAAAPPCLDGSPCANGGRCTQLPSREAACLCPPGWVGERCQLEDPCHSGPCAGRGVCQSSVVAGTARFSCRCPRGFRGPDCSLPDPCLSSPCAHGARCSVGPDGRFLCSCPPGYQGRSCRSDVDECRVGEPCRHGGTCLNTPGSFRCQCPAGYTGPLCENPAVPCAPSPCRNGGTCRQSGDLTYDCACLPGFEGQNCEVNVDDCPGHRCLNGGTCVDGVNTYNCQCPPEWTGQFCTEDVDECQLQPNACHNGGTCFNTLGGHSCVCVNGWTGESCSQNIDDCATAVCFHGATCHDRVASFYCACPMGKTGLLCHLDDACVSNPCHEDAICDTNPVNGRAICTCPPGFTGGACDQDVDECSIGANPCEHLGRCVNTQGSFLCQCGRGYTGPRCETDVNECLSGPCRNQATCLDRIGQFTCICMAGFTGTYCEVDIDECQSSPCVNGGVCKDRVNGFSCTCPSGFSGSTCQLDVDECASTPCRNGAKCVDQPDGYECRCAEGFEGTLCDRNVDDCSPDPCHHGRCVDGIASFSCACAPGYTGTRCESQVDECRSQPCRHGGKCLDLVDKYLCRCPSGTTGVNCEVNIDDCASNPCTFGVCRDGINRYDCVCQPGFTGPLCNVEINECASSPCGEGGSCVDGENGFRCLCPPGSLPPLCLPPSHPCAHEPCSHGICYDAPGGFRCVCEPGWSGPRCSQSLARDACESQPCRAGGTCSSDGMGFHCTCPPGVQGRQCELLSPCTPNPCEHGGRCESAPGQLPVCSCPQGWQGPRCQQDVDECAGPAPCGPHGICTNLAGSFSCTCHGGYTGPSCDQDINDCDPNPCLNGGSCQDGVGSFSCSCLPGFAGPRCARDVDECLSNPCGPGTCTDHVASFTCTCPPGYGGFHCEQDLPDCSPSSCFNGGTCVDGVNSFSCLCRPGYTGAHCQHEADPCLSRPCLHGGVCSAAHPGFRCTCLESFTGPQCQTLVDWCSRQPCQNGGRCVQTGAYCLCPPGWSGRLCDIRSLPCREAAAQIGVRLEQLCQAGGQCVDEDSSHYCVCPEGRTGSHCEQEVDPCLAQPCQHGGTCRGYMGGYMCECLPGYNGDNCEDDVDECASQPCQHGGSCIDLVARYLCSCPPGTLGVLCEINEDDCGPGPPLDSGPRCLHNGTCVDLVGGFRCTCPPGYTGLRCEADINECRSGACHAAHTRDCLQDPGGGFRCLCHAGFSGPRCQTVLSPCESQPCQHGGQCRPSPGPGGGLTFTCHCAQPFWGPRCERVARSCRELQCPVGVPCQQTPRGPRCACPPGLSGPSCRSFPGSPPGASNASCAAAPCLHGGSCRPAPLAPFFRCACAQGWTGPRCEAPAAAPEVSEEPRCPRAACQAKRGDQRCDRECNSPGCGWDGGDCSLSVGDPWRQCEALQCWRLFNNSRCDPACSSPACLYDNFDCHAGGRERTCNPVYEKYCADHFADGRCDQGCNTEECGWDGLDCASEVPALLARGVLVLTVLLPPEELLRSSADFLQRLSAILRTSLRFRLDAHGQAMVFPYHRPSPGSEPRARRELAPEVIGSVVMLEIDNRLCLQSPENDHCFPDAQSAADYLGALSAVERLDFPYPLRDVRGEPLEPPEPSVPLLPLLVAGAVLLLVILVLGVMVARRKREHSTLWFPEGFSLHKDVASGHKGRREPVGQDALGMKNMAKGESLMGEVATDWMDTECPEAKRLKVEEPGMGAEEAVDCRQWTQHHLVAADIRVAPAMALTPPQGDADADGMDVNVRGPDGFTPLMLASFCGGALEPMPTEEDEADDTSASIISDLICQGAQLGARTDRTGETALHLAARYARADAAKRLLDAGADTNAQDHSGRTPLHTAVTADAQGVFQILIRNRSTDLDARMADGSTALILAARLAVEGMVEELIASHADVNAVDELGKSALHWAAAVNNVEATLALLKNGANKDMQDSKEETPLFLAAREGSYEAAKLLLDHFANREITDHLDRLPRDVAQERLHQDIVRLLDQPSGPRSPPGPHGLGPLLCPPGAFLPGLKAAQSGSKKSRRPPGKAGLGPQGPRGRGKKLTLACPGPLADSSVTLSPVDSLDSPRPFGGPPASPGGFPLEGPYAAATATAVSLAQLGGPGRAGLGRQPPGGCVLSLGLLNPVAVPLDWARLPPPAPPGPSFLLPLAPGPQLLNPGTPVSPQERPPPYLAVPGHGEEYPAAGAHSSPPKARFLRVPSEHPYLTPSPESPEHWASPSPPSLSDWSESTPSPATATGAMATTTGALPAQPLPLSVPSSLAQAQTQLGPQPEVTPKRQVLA
# [10] = small-molecule microarray binders of probe aEGFR, primary screen, biochemical, biotinylated probe, 635/667 nm fluorescence (AID 1097); settings: higher = more signal;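 further: probe is a biotinylated anti-EGFR antibody binding compounds printed on slides; score combines fluorescence near 667 nm and signal to noise of each spot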
SMILES,composite z-score [1],z-score [2],z-score [3],z-score [4],composite z-score [5],z-score [6],composite z-score [7],composite z-score [8],composite z-score [9],composite z-score [10]
CCCC(=O)N(CCc1c[nH]c2ccccc12)[C@@H]1CC(C(=O)NCCO)=C[C@H](Oc2c(I)cc(CO)cc2OC)[C@H]1O,0.234,0.5 (inactive),-0.713 (inactive),-0.241 (inactive),1.42,1.55 (inactive),-0.157,0.259,-0.0693,-0.0708
COc1ccc(C#Cc2ccc3c(c2)[C@]2(C(=O)N3)[C@H](c3ccc(O)cc3)N3[C@H](c4ccccc4)[C@H](c4ccccc4)OC(=O)[C@H]3[C@@H]2C(=O)N2CCc3cc(OC)c(OC)cc3C2)cc1,1.54,1.74 (inactive),0.921 (inactive),1.93 (inactive),3.04,-0.0389 (inactive),-0.189,1.68,1.07,-0.0381
COC(=O)c1c2oc(c1C(=O)OC)C(=O)NC1(CCCCC1)c1cn(nn1)C[C@H](Cc1ccccc1)NC(=O)N[C@H](CO)CC2,1.27,0.517 (inactive),0.718 (inactive),-0.466 (inactive),2.86,1.52 (inactive),-0.186,0.322,0.705,-0.171
O=C1C2C=CC(C(O)c3c(F)cccc3Cl)N(Nc3ccccc3F)C2C(=O)N1c1ccccc1 (stereo not given),0.0998,0.232 (inactive),1.03 (inactive),0.722 (inactive),2.98,-0.744 (inactive),0.17,0.0424,1.05,0.196
COC(=O)[C@@]1(Cc2ccc(OC)cc2)[C@H]2c3cc(C(=O)N(C)C)n(Cc4ccc(C(F)(F)F)nc4)c3C[C@H]2CN1C(=O)c1ccccc1,-1.54,0.643 (inactive),1.7 (inactive),0.473 (inactive),2.17,0.379 (inactive),0.498,0.243,-0.055,0.338
CCOC(=O)C1=CC[C@@H](c2ccc(C(F)(F)F)cc2)N(S(=O)(=O)c2ccc(C)cc2)[C@H]1c1ccccc1,1.49,-0.641 (inactive),-0.482 (inactive),0.363 (inactive),2.92,-0.617 (inactive),0.285,0.496,1.05,0.208
COC(=O)C(CC#Cc1ccc2c(c1)[C@]1(C(=O)N2)[C@H](c2ccc(O)cc2)N2[C@H](c3ccccc3)[C@H](c3ccccc3)OC(=O)[C@H]2[C@@H]1C(=O)N1CCN(c2ncccn2)CC1)C(=O)OC,1.55,1.07 (inactive),0.516 (inactive),1.93 (inactive),3.21,0.248 (inactive),0.107,0.24,0.975,0.0167
COc1ccccc1CN1C(=O)c2ccccc2[C@@]2(Cc3ccccc3N(CCCN(C)C)C2=O)[C@@H]1c1ccc(CO)cc1,0.557,0.431 (inactive),-1.23 (inactive),-1.35 (inactive),0.425,0.276 (inactive),-0.247,0.395,0.0593,-0.0612
CC1CC/C=C\[C@H]2OC34C=CCN(Cn5nnc6ccccc65)C(=O)[C@H]3N(CCCCCO)C(=O)[C@@H]4C2C(=O)O1 (stereo not given in full),0.547,0.31 (inactive),0.423 (inactive),-0.644 (inactive),2.47,0.752 (inactive),-0.169,-0.355,-0.432,-0.18
COCCOC(=O)N1C(=O)[C@@]2(c3cc(C#CC4(O)CCCCCC4)ccc31)[C@H](c1ccccc1OCCO)N1[C@H](c3ccccc3)[C@H](c3ccccc3)OC(=O)[C@H]1[C@@H]2C(=O)N1CCc2cc(OC)c(OC)cc2C1,1.55,2.46 (inactive),2.71 (inactive),5.86 (inactive),2.96,0.339 (inactive),-0.0903,1.24,1.05,0.0092
C=C(CCCC)/C(=C/C[C@H](OC(C)=O)c1ccc(OCCO)cc1)c1cnc2ccccc2c1,1.53,-1.1 (inactive),-1.83 (inactive),-0.434 (inactive),1.92,1 (inactive),-0.138,1.04,0.727,-0.0824
CCN(CC)c1ccc(N2CC=CC34O[C@@H]5C=CCOC(=O)[C@@H]5[C@H]3C(=O)N(CCCCCCO)[C@@H]4C2=O)cc1 (stereo not given in full),0.933,-0.259 (inactive),-0.53 (inactive),-0.975 (inactive),2.63,2.24 (inactive),-0.192,-0.526,-0.136,-0.0987
COC(=O)c1c(CC[C@@H](CO)NC(=O)N[C@H](Cc2ccccc2)Cn2cc(-c3ccccn3)nn2)oc(C(C)=O)c1C(=O)OC,0.73,-0.413 (inactive),0.0254 (inactive),-0.398 (inactive),1.68,-0.419 (inactive),-0.207,-0.151,0.0619,-0.096
CN(C)CCCCCCNC(=O)[C@@H]1C[C@@H]2C(=O)N3CCC[C@H]3C(=O)N2[C@@H]1c1ccc(O)cc1,1.53,-3.92 (inactive),-0.974 (inactive),-0.982 (inactive),2.51,0.434 (inactive),0.312,1.5,1.05,0.28
CC(C)[C@@H](C(=O)O)n1cc(C2(O)CCCCC2)nn1,0.629,-0.791 (inactive),0.462 (inactive),-1.12 (inactive),1.02,0.616 (inactive),-0.132,0.731,1.05,-0.02
